Source: PubChem BioAssay (Tox21)
Records with an inconclusive call do not appear. A call without a number means that no potency is given here. Unmarked numbers belong to inactive results. Active and inactive are the calls of the source. Unless noted, calls come from the whole dose curve; as a rule, active = well fitted curve in the direction sought with a large enough effect in the repeat runs; inconclusive = weak or mixed curves; inactive = no such curve, though single readings can be large; an effect the other way counts as inactive or inconclusive.

Legend:
[1] = qHTS assay to identify small molecule antagonists of the retinoid acid receptor (RAR) signaling pathway - cell viability counter screen (AID 1159551); note: nearly all actives have a fitted effect of over 35% in size
Procedure, shortened: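 Following overnight attachment, C3RL4 reporter cells received DMSO-dissolved compounds and then retinol (1 uM final). Six hours later at 37 C, ATP content was measured by CellTiter-Glo luminescence.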

[2] = qHTS assay to identify small molecule agonists of the retinoic acid receptor (RAR) signaling pathway (AID 1159553)
Procedure, shortened: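 Cell line C3RL4, RARE luciferase reporter. Treatment: compounds in DMSO, 6 hr, 37 C, 5% CO2, after overnight plating. Detection: luminescence, 30 min RT after reagent.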

[3] = qHTS assay to identify small molecule antagonists of the estrogen related receptor (ERR) signaling pathway from Tox21 library - cell viability counter screen (AID 1224834); note: nearly all actives have a fitted effect of over 30% in size; note: potency is the fitted concentration of half-maximal effect
Procedure, shortened: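 Viability readout (CellTiter-Fluor fluorescence, 30 min at 37 C) multiplexed with the ERR assay; cells treated 17.5 h at 37 C with compounds delivered in DMSO.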

[4] = qHTS assay to identify small molecule antagonists of the estrogen related receptor (ERR) signaling pathway - cell viability counter screen (AID 1224818);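 note: series mostly up to about 46 µM; viability measured after 17.5 h of compound exposure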
Procedure, shortened: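 Here, ERR cells are plated at 2,000 cells per well, allowed 6 h to attach, and treated with compounds in DMSO for 17.5 h at 37 C. CellTiter-Fluor is then added and fluorescence read after 30 min.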

[5] = qHTS assay to identify small molecule antagonists of the estrogen related receptor signaling pathway with the pleiotropic PPARgamma coactivator (PGC) cell viability counter screen (AID 1224822;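 note: series mostly up to about 46 µM; viability read after 17.5 h compound exposure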)
Procedure, shortened: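 qHTS format, DMSO compound stocks pin-transferred onto PGC/ERR cells 6 h after plating; 17.5 h exposure at 37 C, then CellTiter-Fluor fluorescence.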

[6] = qHTS assay to identify small molecule antagonists of the estrogen related receptor (ERR) signaling pathway (AID 1224819;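 note: luminescence from an ERR-driven luciferase reporter measured with One-Glo reagent; series mostly up to about 46 µM; nearly all actives have a fitted effect of over 50% in size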)
Procedure, shortened: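 LOPAC library screened for antagonism as reduced One-Glo luminescence in ERR reporter cells (2,000/well). Compounds were added after 6 h pre-incubation and left 18 h at 37C; reading followed a 30 min room-temperature reagent step.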

[7] = qHTS assay to identify small molecule agonists of the estrogen related receptor (ERR) signaling pathway (AID 1224820)
Procedure, shortened: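 Cells: ERR line from NTP, 2,000/well. Pre-incubation 6 h, 37 C/5% CO2. Compound (DMSO) pin transfer, 18 h 37 C. One-Glo, 30 min RT, luminescence.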

[8] = test system: estrogen-related receptor alpha (ERRalpha) with PGC-1alpha coactivator, human; assay: qHTS assay to identify small molecule antagonists of the estrogen related receptor signaling pathway with the pleiotropic PPARgamma coactivator (PGC) (AID 1224821; calls by dose curve;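 note: series mostly up to about 46 µM; lower luminescence signal means antagonism of PGC/ERR signalling; nearly all actives have a fitted effect of over 50% in size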)
Procedure, shortened: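 Luminescent read-out (One-Glo, 30 min at room temperature) following 18 h treatment of PGC/ERR cells at 37 C with compounds delivered in DMSO. Cells had settled 6 h at 37 C/5% CO2 before dosing.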

[9] = qHTS assay to identify small molecule agonists of the estrogen related receptor signaling pathway with the pleiotropic PPARgamma coactivator (PGC) (AID 1224823)
Procedure, shortened: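 Steps: plate PGC/ERR cells at 2,000 cells/well; incubate 6 h, 37 C/5% CO2; pin-transfer compounds (DMSO); incubate 18 h, 37 C; add One-Glo; 30 min RT; read luminescence.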

With `COc1c(N2CCNC(C)C2)c(F)cc2c(=O)c(C(=O)O)cn(C3CC3)c12` (centres undefined) the outcome [1] was “inactive”, the Potency [2] was “inactive” and the Potency [3] was “inactive”.
In the case of `C[N+]1(C)CCCC(OC(=O)C(O)(c2ccccc2)c2ccccc2)C1` (centres undefined), the outcome [1] is reported as “inactive”, the Potency [2] is reported as “inactive” and the Potency [3] is reported as “inactive”.
In the case of `CC(C(=O)O)c1cccc(Oc2ccccc2)c1` (centres undefined), the outcome [1] is reported as “inactive”, the Potency [2] is reported as “inactive” and the Potency [3] is reported as “inactive”.
For `CCCCCCCCCCCCCCCCCCO`, the outcome [1] was “inactive” and the Potency [3] was “inactive”.
With `CCOCC(C)O` (centres undefined) the outcome [1] was “inactive” and the Potency [3] was “inactive”.
In the case of `Nc1ccn([C@@H]2O[C@H](CO)[C@@H](O)C2(F)F)c(=O)n1`, the outcome [1] is reported as “inactive”, the Potency [2] is reported as “inactive” and the Potency [3] is reported as “inactive”.
With `CCOC(=O)c1cnc2c(cnn2CC)c1NN=C(C)C` the outcome [1] was “inactive”, the outcome [4] was “inactive” and the outcome [5] was “inactive”. For the same compound, the Potency [3] was “inactive”.
For `Nc1c2c(nc3c1CCC3)CCCC2`, the outcome [1] was “inactive”, the Potency [2] was “inactive” and the Potency [3] was “inactive”.
For `Cc1ccc(C(=O)c2ccc(CC(=O)O)n2C)cc1`, the outcome [1] was “inactive”, the Potency [2] was “inactive” and the Potency [3] was “inactive”.
In the case of `COc1cccc(OC)c1C(=O)N[C@@H]1C(=O)N2[C@@H]1SC(C)(C)[C@@H]2C(=O)O`, the outcome [1] is reported as “inactive” and the Potency [3] is reported as “inactive”.
In the case of `CC(C)C(=O)OC(=O)C(C)C`, the outcome [1] is reported as “inactive” and the Potency [3] is reported as “inactive”.
With `CCN1C=CN(C)C1C` (centres undefined) the outcome [1] was “inactive”, the Potency [2] was “inactive” and the Potency [3] was “inactive”.
In the case of `CN(C)C(=O)Oc1ccc[n+](C)c1`, the outcome [1] is reported as “inactive”, the outcome [4] is reported as “inactive” and the outcome [6] is reported as “inactive”. The outcome [7] was “inactive”, the outcome [8] was “inactive” and the outcome [5] was “inactive”. The outcome [9] was “inactive” and the Potency [3] was “inactive”.
With `COc1cc(C(=O)NCc2ccc(OCCN(C)C)cc2)cc(OC)c1OC` the outcome [1] was “inactive”, the Potency [2] was “inactive” and the Potency [3] was “inactive”.
In the case of `CC[N+](CC)(CC)CCOc1cccc(OCC[N+](CC)(CC)CC)c1OCC[N+](CC)(CC)CC`, the outcome [1] is reported as “inactive”, the outcome [4] is reported as “inactive” and the outcome [5] is reported as “inactive”. For the same compound, the Potency [3] was “inactive”.
In the case of `O=C(O)CCSCCC(=O)O`, the outcome [1] is reported as “inactive” and the Potency [3] is reported as “inactive”.
For `O=C(O)CCCC[P+](c1ccccc1)(c1ccccc1)c1ccccc1`, the outcome [1] was “inactive”, the Potency [2] was “inactive” and the Potency [3] was “inactive”.
In the case of `CC1=NS(=O)(=O)c2cc(Cl)ccc2N1`, the outcome [1] is reported as “inactive”, the outcome [4] is reported as “inactive” and the Potency [3] is reported as “inactive”.
In the case of `Cc1ccc(C(=O)Nc2ccc(S(=O)(=O)O)c3cc(S(=O)(=O)O)cc(S(=O)(=O)O)c23)cc1NC(=O)c1cccc(NC(=O)Nc2cccc(C(=O)Nc3cc(C(=O)Nc4ccc(S(=O)(=O)O)c5cc(S(=O)(=O)O)cc(S(=O)(=O)O)c45)ccc3C)c2)c1`, the outcome [1] is reported as “inactive”, the outcome [4] is reported as “inactive” and the outcome [6] is reported as “inactive”. For the same compound, the outcome [7] was “inactive”, the outcome [8] was “inactive” and the outcome [5] was “inactive”. For the same compound, the outcome [9] was “inactive” and the Potency [3] was “inactive”.
With `Cc1ncc(COP(=O)(O)O)c(C=O)c1O` the outcome [1] was “inactive”, the Potency [2] was “inactive” and the Potency [3] was “inactive”.
In the case of `CCOc1ccc2nc(S(N)(=O)=O)sc2c1`, the outcome [1] is reported as “inactive” and the Potency [3] is reported as “inactive”.
For `NS(=O)(=O)Cc1noc2ccccc12`, the outcome [1] was “inactive” and the Potency [3] was “inactive”.
In the case of `CC(=O)N[C@H]1[C@H]([C@H](O)[C@H](O)CO)OC(C(=O)O)=C[C@@H]1N=C(N)N`, the outcome [1] is reported as “inactive” and the Potency [3] is reported as “inactive”.
In the case of `CN1CC(=O)N/C1=N/C(=O)Nc1cccc(Cl)c1`, the outcome [1] is reported as “inactive”, the outcome [4] is reported as “inactive” and the outcome [5] is reported as “inactive”. The Potency [3] was “inactive”.
In the case of `COc1ccc2cc1Oc1cc3c(cc1OC)CC[N+](C)(C)[C@H]3Cc1ccc(cc1)Oc1c(OC)c(OC)cc3c1[C@@H](C2)[N+](C)(C)CC3`, the outcome [1] is reported as “inactive”, the Potency [2] is reported as “inactive” and the Potency [3] is reported as “inactive”.
For `CC(=O)c1ccccc1[N+](=O)[O-]`, the outcome [1] was “inactive”, the Potency [2] was “inactive” and the Potency [3] was “inactive”.
With `CC(C)NNC(=O)c1ccncc1` the outcome [1] was “inactive”, the outcome [4] was “inactive” and the outcome [5] was “inactive”. For the same compound, the Potency [3] was “inactive”.
In the case of `C1CCC2(CCCCO2)OC1`, the outcome [1] is reported as “inactive” and the Potency [3] is reported as “inactive”.
For `CCN(Cc1ccccc1)c1ccccc1`, the outcome [1] was “inactive”, the Potency [2] was “inactive” and the Potency [3] was 24 µM (active).
With `O=C(CO)[C@@H](O)[C@H](O)[C@@H](O)CO` the outcome [1] was “inactive” and the Potency [3] was “inactive”.
With `O=C(O)CNC(=O)c1ccc(CO)o1` the outcome [1] was “inactive” and the Potency [3] was “inactive”.
In the case of `Cc1coc2ccccc2c1=O`, the outcome [1] is reported as “inactive” and the Potency [3] is reported as “inactive”.
For `CCC(C)(CCCC(C)C)OC(C)=O` (centres undefined), the outcome [1] was “inactive” and the Potency [3] was “inactive”.
For `COCCOCC(OC)OC`, the outcome [1] was “inactive” and the Potency [3] was “inactive”.
With `CCCCCCCCCCOc1cc2c(=O)c(C(=O)OCC)c[nH]c2cc1OCC` the activity change, negative = cytotoxicity [1] was 1.07% [at 8.39 µM] and the viability change, negative = cytotoxic [3] was 3.47% [at 8.39 µM].
